The list is not random: actives were taken first. Their share in the collection is about 11%.
Lmaj promast – reduces viability of Leishmania major promastigotes; resazurin fluorescence viability; inhibition, % at 10 µM; 200,000 compounds, 9% hits; in the data active = inhibition above about 50%;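 also: promastigotes grown with compound for 44 hours at 28 °C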
Autophagy mod – autophagy modulation, high-content screen | MEF GFP-LC3 puncta imaging; test concentration mostly 10 µM | calls only at 10 µM (by protocol) | 190,000 compounds, 0.98% hits | AID 463193;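 active = percentage of spot-positive cells more than 3 SD above its plate mean, without a fluorescence outlier flag or 80% toxicity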;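 also: spot-positive cell cutoff set from DMSO-treated cells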
INS promoter inh – TRM-6 insulin promoter activity inhibition; inhibition, % at 2 µM; 130,000 compounds, 0.9% hits; AID 1273; TRM-6 cells (human fetal islet line), insulin promoter-eGFP reporter, imaging; reporter expression induced with tamoxifen;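 active = inhibition above the mean plus 3 SD, with well images judged a real hit on visual review, cut at about 60% in these data, passing the limit was not always enough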
Insulin prom up – MIN6 insulin promoter up-regulation | z-score at 5 µM | 190,000 compounds, 0.3% hits | MIN6 insulin promoter-GFP reporter, high-content imaging; stronger effect = higher value;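 active = z-score above 3 at 5 µM with at least 500 cells counted in the well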
WT yeast gro inh – growth inhibition of WT yeast, mitochondrial fusion screen | mitochondrial fusion phenotypic screen, WT strain | inhibition, % at 10 µM | 190,000 compounds, 2.1% hits | AID 1362; in the data active = inhibition above about 58%; tested in S. cerevisiae
* marks the source's active call; other numbers are inactive results; i = inactive; ? = inconclusive; · = no result shown; + = active, no number; ! = not active in a repeat.

SMILES	Lmaj promast	Autophagy mod	INS promoter inh	Insulin prom up	WT yeast gro inh
O=C(Nc1ccc(S(=O)(=O)Nc2ncccn2)cc1)c1cccc(S(=O)(=O)N2CCCC2)c1	·	·	·	0.92	·
CCCOc1ccc(C(=O)NCC(c2ccco2)N(C)C)cc1 (stereo not drawn)	2	i	15	2.6	-5
Cc1cc(-c2n[nH]c(=S)n2/N=C/c2cc([N+](=O)[O-])ccc2Cl)n[nH]1	84*	i	11	0.04	0
COc1cc(C2C(C#N)=C(N)Oc3c2ccc2ccccc32)ccc1OCC(=O)Nc1ccccc1C (stereo not drawn)	23	i	27	-0.91	20
CC(=O)C1=C(O)C(=O)N(c2cccnc2)C1c1ccc(Cl)cc1 (stereo not drawn)	-4	i	-5	1.2	-6
Cc1cc(C2=NNC(=NC3CC3)SC2)c(C)n1Cc1ccco1	20	i	·	-2.4	1
COc1ccc(N2CCN(C(=O)Cc3ccc(S(=O)(=O)N4CCOCC4)s3)CC2)cc1	24	i	-45	-0.01	3
Cc1ccc(S(=O)(=O)N(Cc2ccccc2)Cc2ccco2)cc1	88*	i	·	-1.8	76*
CCC(NS(=O)(=O)c1ccc(C)cc1)C(=O)N1CCC2(O)CCCCC2C1 (stereo not drawn)	-7	i	-4	-0.25	-54
CCN1CCN(C(=O)CN(c2cccc(Br)c2)S(=O)(=O)c2ccccc2)CC1	98*	i	-44	-0.07	-4
CCOC(=O)N1CCC(NCCNC(=O)c2ccccc2)CC1	77*	i	59	0.49	-7
Cc1ccc(OCC(=O)NC2CCS(=O)(=O)C2)cc1 (stereo not drawn)	0	i	19	0.4	-15
CC(C)(C)c1ccc(C(=O)CC(=O)c2cc(Cl)ccc2O)cc1	99*	i	3	-0.93	65*
Clc1ccccc1OCCn1cnc2ccccc21	3	i	·	1.3	-6
CC(C)Oc1ccc(Cc2c(O)nc(NCCCN(C)C)[nH]c2=O)cc1	0	i	-8	·	15
CCn1ccnc1CN1CCCC(CO)(Cc2cccc(OC)c2)C1 (stereo not drawn)	96*	i	·	-0.96	-5
COC(=O)N/N=C/c1cn(Cc2c(Cl)cccc2Cl)c2ccccc12	12	i	·	-0.2	63*
Cc1ccc(C(=O)NC(=O)OCCn2c(C)cnc2[N+](=O)[O-])cc1	5	i	-13	0.3	12
O=C(OCC(=O)N1CCN(Cc2ccccc2)CC1)c1ccc(Cl)cc1	57*	i	-19	-0.24	48
Cc1cc(NC(c2ccc(Cl)cc2)c2ccc3cccnc3c2O)no1 (stereo not drawn)	100*	+	42	·	-3
CC(Cc1ccccc1)NC(=S)CN1CCCC1=S (stereo not drawn)	·	·	·	-2.7	·
CC1=CC(C)(C)Nc2ccc(OC(=O)c3cccnc3)cc21	101*	i	·	1.7	-1
Cc1ccc(NC(=O)COC(=O)CCc2nc3ccccc3c(=O)[nH]2)cc1Cl	-1	i	·	0.4	6
COCc1cnc(C)nc1N	-6	i	-100	-0.09	-18
O=C(Nn1c(C2CCCCC2)nc2ccccc2c1=O)c1ccc(Cl)c([N+](=O)[O-])c1	4	i	-97	0.32	82*
SMILES	Lmaj promast	Autophagy mod	INS promoter inh	Insulin prom up	WT yeast gro inh
O=c1[nH]c2ccccc2c2nc(-c3cccc(S(=O)(=O)N4CCCC4)c3)nn12	·	·	·	-0.42	·
Cc1c(CNC(=O)c2c([N+](=O)[O-])cnn2C)cnn1C	-5	i	·	0.82	4
CCCCCCCCNC(C)C(O)c1ccc(SC(C)C)cc1 (stereo not drawn)	100*	i	-32	·	98*
CCCOc1ccc(OCCOCCNCc2ccccc2)cc1	98*	i	-18	0.34	14
COc1ccccc1-n1c(-c2ccccc2)c[n+]2c1CCc1ccccc1-2	101*	i	-100	?	63*!
Cc1ccc(-c2nc(SCC(=O)Nc3cc(S(=O)(=O)N4CCCCC4)ccc3Cl)n[nH]2)cc1	58*	i	-57	-1.8	18
O=C(c1ccc2ccccc2c1)N1CCN(c2ccc(O)cc2)CC1	90*	i	-16	-0.55	21
O=C(OCC(=O)N1CCN(S(=O)(=O)c2ccccc2)CC1)c1ccc([N+](=O)[O-])o1	95*	i	·	0.02	8
c1nc(Nc2ccc(N3CCOCC3)cc2)c2ccsc2n1	·	·	·	-0.16	·
CCOc1ncccc1C(=O)OCc1c(F)cccc1Cl	14	i	·	-0.57	4
COC(=O)C(CCSC)NC(=O)C(NC(=O)C1CCC(C)CC1)C(C)C (stereo not drawn)	69*	i	·	-0.33	-31
O=C(CSc1nnc(CNC(=O)c2ccccc2F)o1)NCCc1ccccc1	-3	i	11	0.51	-20
CSc1nc(SCC(=O)NC(c2ccccc2)c2ccccc2)c2c3c(sc2n1)CN(C)CC3	71*	i	-37	0.33	22
O=C(O)C1CCCCC1C(=O)NCCc1c[nH]c2ccccc12 (stereo not drawn)	6	i	44	·	-10
O=C(NCCCN1CCOCC1)c1ccc(Br)cc1	52*	i	-57	0.18	-4
CCOC(=O)c1c(C)nc2c(c1-c1ccccc1)C(=O)c1ccccc1-2	1	i	-37	-0.73	9
COC(=O)[C@@]1(Cc2ccc(F)cc2)[C@H]2c3cc(C(=O)N4CCCC4)n(CCc4c[nH]c5ccc(OC)cc45)c3C[C@H]2CN1C(=O)c1ccccc1	79*	i	30	0.31	20
COc1ccc(/C=N/N=C2/SCC(=O)N2Cc2ccccc2)cc1	·	·	·	-0.03	·
COCCCN=C1NN=C(c2cc(C)n(Cc3ccco3)c2C)CS1	95*	i	-144	-1.1	-6
COc1ccc(/C=N/NC(=O)c2ccc(COc3ccccc3Cl)o2)cc1	-3	i	·	0.46	2
COc1ccc(-c2cc(C3CCN(c4cc(Cl)nc(N)n4)CC3)[nH]n2)cc1	31	i	-30	·	62*
COc1cccc(OC)c1OCCCCN1CCCC1	66*	i	-46	-0.06	66*
Cc1ccc2nc(Cl)c3cc(C(=O)NCCCN4CCCC4)sc3c2c1	101*	i	-86	-0.93	3
CC(C)CN1CCN(Cc2ccc3ncccc3c2)CC1CCO (stereo not drawn)	5	i	·	-0.54	7
Cc1ccc(S(=O)(=O)NC2c3cccc4cccc(c34)C2Sc2n[nH]c(N)n2)cc1 (stereo not drawn)	-1	i	-68	-0.12	15
Cc1ccc(-c2csc(NC(=O)c3ccc(-c4ccccc4)cc3)n2)o1	17	i	·	-0.82	77*
